Results reported in PubChem BioAssay (NCATS).
Records with an inconclusive call do not appear. Active and inactive are the calls of the source. Calls come from the whole dose curve; as a rule, active = well fitted cell-killing curve with a large enough effect; inconclusive = small, poorly fitted or top-dose-only effect, or effect the other way; inactive = flat fitted curve, though single readings scatter.

Experiments:
Assay in all cases: Primary qHTS to identify gynecologic anti-cancer compounds using libraries of approved drugs and bioactive compounds (AID 1345084); note: nearly all actives have a fitted effect of over 55% in size
Settings in all cases: Gynecologic cancer cell panel viability, ATPlite luminescence, 48 h; series mostly up to 57.5 µM
JEG-3 = system: JEG-3
Method in brief: (§1)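 48 h compound exposure at 37 C, 5% CO2; five-point qHTS. ATPlite luminescence readout of cell ATP.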

OV90 = system: OV90
Method in brief: as §1

PA-1 = system: PA-1
Method in brief: as §1

SKOV3 = system: SKOV3
Method in brief: as §1

Tov-21-G = system: Tov-21-G
Method in brief: as §1

Tov112D = system: Tov112D
Method in brief: as §1
% is set by controls: 0 for no effect and ±100 for the full control effect.

COC(=O)CC1CC(c2ccc(O)cc2)=NO1 (stereo not drawn)
inactive: Potency (JEG-3) | Potency (OV90) | Potency (PA-1) | Potency (SKOV3) | Potency (Tov-21-G) | Potency (Tov112D)

Cc1noc(-c2ccc(-c3ccc(CC(=O)O)cc3)cc2)c1NC(=O)O[C@H](C)c1ccccc1
inactive: Potency (JEG-3) | Potency (OV90) | Potency (PA-1) | Potency (SKOV3) | Potency (Tov-21-G) | Potency (Tov112D)

C=C1C[C@@]23CCC4[C@@](C)(CCC[C@@]4(C)C(=O)OC)C2CC[C@@H]1C3 (stereo partly drawn)
inactive: Potency (JEG-3) | Potency (OV90) | Potency (PA-1) | Potency (SKOV3) | Potency (Tov-21-G) | Potency (Tov112D)

C=C1CCC2C(C)(C(=O)O)CCCC2(C)C1CCC(C)CC(=O)O (stereo not drawn)
inactive: Potency (JEG-3) | Potency (OV90) | Potency (PA-1) | Potency (SKOV3) | Potency (Tov-21-G) | Potency (Tov112D)

C=CC/C=C\C/C=C\CCCCCCCc1cccc(O)c1C(=O)O
inactive: Potency (JEG-3) | Potency (OV90) | Potency (PA-1) | Potency (SKOV3) | Potency (Tov-21-G) | Potency (Tov112D)

COC1C(CO)OC(n2cnc3c(=O)[nH]cnc32)C1O (stereo not drawn)
inactive: Potency (JEG-3) | Potency (OV90) | Potency (PA-1) | Potency (SKOV3) | Potency (Tov-21-G) | Potency (Tov112D)

Cc1cc(=O)oc2c(C=O)c(O)ccc12
inactive: Potency (JEG-3) | Potency (OV90) | Potency (PA-1) | Potency (SKOV3) | Potency (Tov-21-G) | Potency (Tov112D)

CC[C@H](NC(=O)[C@H](CS(=O)(=O)CC1CC1)N[C@@H](c1ccc(F)cc1)C(F)(F)F)C(=O)C(=O)NC1CC1
inactive: Potency (JEG-3) | Potency (OV90) | Potency (PA-1) | Potency (SKOV3) | Potency (Tov-21-G) | Potency (Tov112D)

COC(=O)c1ccccc1O[C@@H]1O[C@H](CO)[C@@H](O)[C@H](O)[C@H]1O[C@@H]1O[C@@H](C)[C@H](O)[C@@H](O)[C@H]1O
inactive: Potency (JEG-3) | Potency (OV90) | Potency (PA-1) | Potency (SKOV3) | Potency (Tov-21-G) | Potency (Tov112D)

COc1cccc(C(=O)N2CCN(C(=O)COc3cccc(C)c3)CC2)c1OC
inactive: Potency (JEG-3) | Potency (OV90) | Potency (PA-1) | Potency (SKOV3) | Potency (Tov-21-G) | Potency (Tov112D)

Cc1ccc(NC(=O)C(=O)NC2CC(C)(C)NC(C)(C)C2)cc1
inactive: Potency (JEG-3) | Potency (OV90) | Potency (PA-1) | Potency (SKOV3) | Potency (Tov-21-G) | Potency (Tov112D)

CC[C@H]1OC(=O)[C@H](C)[C@@H](O[C@H]2C[C@@](C)(OC)[C@@H](O)[C@H](C)O2)[C@H](C)[C@@H](O[C@@H]2O[C@H](C)C[C@H](N(C)C)[C@H]2O)[C@](C)(O)C[C@@H](C)C(=O)[C@H](C)[C@H]2OC(=O)O[C@@]21C
inactive: Potency (JEG-3) | Potency (OV90) | Potency (PA-1) | Potency (SKOV3) | Potency (Tov-21-G) | Potency (Tov112D)

O=C(NCc1ccccn1)Nc1nnc(-c2ccco2)o1
inactive: Potency (JEG-3) | Potency (OV90) | Potency (PA-1) | Potency (SKOV3) | Potency (Tov-21-G) | Potency (Tov112D)

CC(=O)N[C@@H](C(=O)O[C@H]1CCC(C)(C)[C@@H]2CCC3=C(COC3=O)[C@@]12C)C(C)C
inactive: Potency (JEG-3) | Potency (OV90) | Potency (PA-1) | Potency (SKOV3) | Potency (Tov-21-G) | Potency (Tov112D)

COc1ccc(-c2ccc(-c3cn(C(=O)N4CCCCC4c4ccccc4)nn3)cc2)cc1 (stereo not drawn)
inactive: Potency (JEG-3) | Potency (OV90) | Potency (PA-1) | Potency (SKOV3) | Potency (Tov-21-G) | Potency (Tov112D)

C[C@@H]([C@@H](O)c1ccc(O)cc1)N1CCC(O)(c2ccccc2)CC1
inactive: Potency (JEG-3) | Potency (OV90) | Potency (PA-1) | Potency (SKOV3) | Potency (Tov-21-G) | Potency (Tov112D)

CCO[C@@H]1OC(=O)C[C@@H]1NC(=O)[C@@H]1CCCN1C(=O)[C@@H](NC(=O)c1ccc(N)c(Cl)c1)C(C)(C)C
inactive: Potency (JEG-3) | Potency (OV90) | Potency (PA-1) | Potency (SKOV3) | Potency (Tov-21-G) | Potency (Tov112D)

C[C@@H]1O[C@@H](O[C@H]2[C@H](O[C@H]3[C@H](O)[C@@H](C(=O)O)O[C@@H](O[C@H]4CC[C@@]5(C)C(CC[C@]6(C)C5CC[C@]57OC[C@@]8(CCC(C)(C)CC85)[C@H](O)C[C@]76C)C4(C)C)[C@@H]3O[C@@H]3O[C@H](CO)[C@@H](O[C@@H]4OC[C@@H](O)[C@H](O)[C@H]4O)[C@H](O)[C@H]3O)O[C@H](CO)[C@H](O)[C@@H]2O)[C@H](O)[C@H](O)[C@H]1O (stereo partly drawn)
inactive: activity change, negative = cytotoxicity (JEG-3) 1.85% [at 6.55 µM] | activity change, negative = cytotoxicity (OV90) -19.1% [at 6.55 µM] | activity change, negative = cytotoxicity (PA-1) 5.43% [at 6.55 µM] | activity change, negative = cytotoxicity (SKOV3) 0% [at 6.55 µM] | activity change, negative = cytotoxicity (Tov-21-G) -4.6% [at 6.55 µM] | activity change, negative = cytotoxicity (Tov112D) 10.2% [at 6.55 µM]
